Paper PMC4336329 (PLoS ONE, 2015)
Screen size: about 310,000 compounds; about 2,200 (0.71%) showed an effect of 50% or more. The effect is printed as a negative number. The sample as a whole holds a higher share of strong results than the screen did.

The compounds below were run against human ether-à-go-go-related gene (hERG) potassium channel (human, UniProt Q12809) (assay: primary screen, population patch clamp on CHO cells stably expressing hERG; higher = less effect of the substance).
Chain of human ether-à-go-go-related gene (hERG) potassium channel (Q12809 whole entry, looked up): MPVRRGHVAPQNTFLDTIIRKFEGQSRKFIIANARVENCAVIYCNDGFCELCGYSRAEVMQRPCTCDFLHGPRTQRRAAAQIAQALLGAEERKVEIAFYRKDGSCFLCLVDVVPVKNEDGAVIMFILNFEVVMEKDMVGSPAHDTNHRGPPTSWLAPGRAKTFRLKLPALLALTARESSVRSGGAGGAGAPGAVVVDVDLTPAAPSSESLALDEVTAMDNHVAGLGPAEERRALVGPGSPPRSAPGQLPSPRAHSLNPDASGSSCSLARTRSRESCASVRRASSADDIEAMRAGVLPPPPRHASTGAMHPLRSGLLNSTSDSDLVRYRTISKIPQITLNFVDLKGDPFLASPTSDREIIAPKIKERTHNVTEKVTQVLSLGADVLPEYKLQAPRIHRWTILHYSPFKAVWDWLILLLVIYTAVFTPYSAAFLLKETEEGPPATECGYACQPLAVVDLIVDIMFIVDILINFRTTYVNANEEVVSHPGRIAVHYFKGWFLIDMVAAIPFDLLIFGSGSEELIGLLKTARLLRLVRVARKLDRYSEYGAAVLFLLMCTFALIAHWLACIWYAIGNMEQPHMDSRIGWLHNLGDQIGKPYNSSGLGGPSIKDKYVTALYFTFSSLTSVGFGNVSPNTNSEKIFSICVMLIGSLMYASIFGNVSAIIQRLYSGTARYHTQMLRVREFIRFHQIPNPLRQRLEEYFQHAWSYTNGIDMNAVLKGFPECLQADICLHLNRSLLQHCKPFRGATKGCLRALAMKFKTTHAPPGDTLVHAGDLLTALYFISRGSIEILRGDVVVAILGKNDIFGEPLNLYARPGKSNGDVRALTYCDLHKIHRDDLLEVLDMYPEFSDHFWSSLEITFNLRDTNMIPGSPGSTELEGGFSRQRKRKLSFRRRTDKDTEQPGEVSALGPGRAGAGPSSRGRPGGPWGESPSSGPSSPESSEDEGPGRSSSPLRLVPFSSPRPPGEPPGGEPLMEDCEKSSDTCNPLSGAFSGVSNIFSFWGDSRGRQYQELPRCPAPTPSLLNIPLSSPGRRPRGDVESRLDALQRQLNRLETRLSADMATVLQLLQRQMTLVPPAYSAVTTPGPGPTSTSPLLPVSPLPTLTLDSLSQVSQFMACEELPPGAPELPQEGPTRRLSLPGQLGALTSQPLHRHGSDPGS

Structure (SMILES) | hERG current change (%, negative = inhibition) at 1uM
Cc1c(NC(=O)c2cccc(-c3cc4ccccc4oc3=O)c2)cccc1-c1nc2ncccc2o1 | 12.7%
COc1ccc(NC(=O)CN(C)C(=O)c2ccc(NC3CC3)c([N+](=O)[O-])c2)cc1 | -68.6%
Cc1nc(N2CCN(S(=O)(=O)c3ccccc3)CC2)c2cc(-c3ccccc3)sc2n1 | 2.54%
N=c1c(S(=O)(=O)c2ccccc2)cc2c(=O)n3ccccc3nc2n1Cc1ccco1 | 18.6%
CCN1CCCC1CNC(=O)c1cc2cc(F)ccc2[nH]1 (stereo not drawn) | -53.8%
C/C=C(\C)C(=O)OC1c2c(ccc3ccc(=O)oc23)OC(C)(C)C1OC(C)=O (stereo not drawn) | -54.7%
Cc1cccc(Nc2cc(C)nc3ccccc23)c1.Cl | -33.5%
O=C(Nc1ccccc1C(=O)N1CCCC1)c1ccc(Cl)cc1Cl | 10.3%
CCC(NC(=O)Cc1c(C)c2ccc(OC)c(C)c2oc1=O)C(=O)NC(Cc1ccc(Cl)cc1)C(=O)O (stereo not drawn) | 0.501%
O=[N+]([O-])c1cccc(N(CC(O)CN2CCCCC2)S(=O)(=O)c2ccccc2)c1 (stereo not drawn) | -24.2%
O=C(O)CCC(=O)Nc1sc2c(c1C(=O)NCc1ccccc1)CCCC2 | 0.699%
CCCn1c2ccccc2c2cnn(CC(=O)N3CCOCC3)c(=O)c21 | 7.27%
COc1cc(C(=O)NCCOc2ccccc2)cc(OC)c1OC | 16.3%
CC(OC(=O)C(C)Oc1ccccc1)C(=O)Nc1ccc(S(=O)(=O)N2CCCCC2)cc1 (stereo not drawn) | 12.9%
O=C(Nc1ccc2c(c1)OCCO2)C1CCN(C(=O)c2ccc(F)cc2)CC1 | 5.7%
Cc1ccc(OCC(=O)N2CCC3(CC2)CC(=O)c2ccccc2O3)cc1 | -49%
O=C(CS(=O)(=O)Cc1ccccc1)Nc1ncccn1 | 13%
Cl.OC(COc1ccc(Cl)cc1)CN1C2=NCCCN2c2ccccc21 (stereo not drawn) | -82%
O=C(N/C(=C/c1ccc(F)cc1)C(=O)N1CCCC1)c1ccccc1 | 25.3%
CCOC(=O)N1CCN(c2cc(=O)n(-c3ccc(C)cc3)c(=O)[nH]2)CC1 | -8.88%
COc1ccc(C2CC(=O)n3c(nc4ccccc43)S2)cc1OC (stereo not drawn) | 12.9%
CCOc1cc(C(=O)NC(C)c2ccncc2)cc(OCC)c1OCC (stereo not drawn) | -1.97%
CCOC(=O)N1CCC(NC(=O)c2cc(C(=O)Nc3ccc(OC)c(OC)c3)ccc2CO)CC1 | 4.41%

Structure (SMILES) | hERG current change (%, negative = inhibition) at 1uM
C/C=C(\C)CN1CCC(Oc2cc(C(=O)NC3CC3)ccc2OC)CC1 | -59.9%
O=C(c1cc(F)ccc1F)C1CCCN(Cc2cccn2-c2ccccn2)C1 (stereo not drawn) | -83.1%
CN1CCN(C(=O)/C(=C/c2ccccc2)c2ccccc2)CC1 | -33.2%
CCOc1cc([N+](=O)[O-])cc(/C=C2/NC(=O)N(Cc3ccccc3F)C2=O)c1O | 4.45%
Cc1ccc(-n2nnnc2SCC(=O)NCC2(N3CCCCC3)CCCCC2)c(C)c1 | -201%
Cc1sc2ncn(Cc3ccccc3F)c(=O)c2c1C | 1.65%
CCOC(=O)N1CCN(Cc2cn[nH]c2-c2ccc(-c3ccccc3)cc2)CC1 | 7.03%
Br.COc1ccc(C(=O)CN2CCCCC2)cc1 | 13.9%
O=C(Oc1coc(CSc2ncccn2)cc1=O)c1ccc(Br)o1 | 11.6%
CCOc1ccc(/C=C(/NC(=O)c2ccc(Cl)cc2)C(=O)O)cc1OCC | -4.42%
COc1ccc(C[C@H]2CN3C(=NC[C@@H]3Cc3ccc(O)cc3)N2C[C@H](C)NC(=O)CCC2CCCCC2)cc1 | -14.9%
O=C(COc1ccc2ccccc2c1)N1CCN(C(=O)c2ccc([N+](=O)[O-])cc2)CC1 | -69.3%
O=C(CSc1nnc(COc2ccc(Cl)cc2)o1)NC1CCCCC1 | -2.69%
Fc1ccccc1CNc1ccc(Cl)c(Cl)c1 | 11.7%
CCOc1ccc(C(=O)C2CCN(C(=O)c3ccc([N+](=O)[O-])cc3)CC2)cc1 | -81.1%
O=C(c1ccc(CNc2c(N3CCCC3)c(=O)c2=O)cc1)N1CCc2ccccc2C1 | -3.76%
COCCn1c(C)cc(C(=O)CSc2nc(C)c(C)c(C)n2)c1C | 9.29%
O=C(Nc1ccnn1C1CCN(Cc2ccccc2OCCO)CC1)c1cccc(F)c1 | -6.97%
OC1CCN(C(c2ccc3ncccc3c2)c2nnnn2C2CCCCC2)CC1 (stereo not drawn) | -5.3%
CCOC(=O)C1(CCOc2ccccc2)CCN(Cc2nccn2CC)CC1 | -5.37%
Cc1cccc(-n2c(SCC(=O)Nc3nonc3C)nnc2-c2ccoc2C)c1 | -81.9%
CC1CCN(CCCCOc2ccc(C(=O)c3ccccc3)cc2)CC1.O=C(O)C(=O)O | -72.4%
Clc1ccc(-c2nnc(NCc3ccccc3)c3ccccc23)cc1 | 4.55%

Structure (SMILES) | hERG current change (%, negative = inhibition) at 1uM
CCCC(=O)Nc1c(-c2cccs2)c(=O)c2ccccc2n1C | 5.25%
Cc1cccn2c(=O)c3cc(C(=O)NCCc4ccccc4)c(=N)n(CCCn4ccnc4)c3nc12 | -61.3%
CCOC(=O)CCc1c(C)nc2cc(-c3ccc(F)cc3)[nH]n2c1=O | 8.2%
c1ccc(-c2oc3ncnc(NCCN4CCOCC4)c3c2-c2ccccc2)cc1 | 9.8%
CCN1CCN(C(=O)/C(=C/c2cccs2)NC(=O)c2ccc(C)c(C)c2)CC1 | -83.5%
CC1Cc2cc(/C(O)=C3\C(=O)C(=O)N(Cc4ccncc4)C3c3ccccc3F)ccc2O1 (stereo not drawn) | 17.9%
Cc1ccccc1OCC(=O)Nc1ccccc1C(=O)NC1CC1 | 8.41%
CCCCn1c(SCC(=O)NC2CCCC2)nc2ccccc2c1=O | 4.94%
CCOc1ccc(C(=O)C[n+]2ccc(C(=O)NCc3ccccc3)cc2)cc1.[Br-] | 4.11%
CCc1ccc2oc(-c3cc(N)ccc3Cl)nc2c1 | 12%
Cc1ccc(OCCNC(=O)c2ccc(NC(=O)CC3SC(N4CCCC4)=NC3=O)cc2)cc1 (stereo not drawn) | -6.94%
COCCNCCOc1ccc(C(C)(C)c2ccccc2)cc1.O=C(O)C(=O)O | -2.39%
Cc1ccc(NS(=O)(=O)c2cc(NC(=O)c3cc4c(s3)CCCC4)ccc2C)c(C)c1 | 7.78%
CCOc1ccc(NC(=O)CN2CCC(n3cnc4cc(F)ccc43)CC2)cc1 | -71.7%
O=C(CN1CCCC1=O)NC1C2CC3CC(C2)CC1C3 (stereo not drawn) | 9.69%
CCc1ccc(CN2CCC(n3nccc3NC(=O)c3ccccc3Cl)CC2)cc1 | -92.3%
CCCCCCCNC(=O)C1(CC2CC(c3cccc(Br)c3)=NO2)CCN(C(=O)OC(C)(C)C)CC1 (stereo not drawn) | 4.2%
CN(C)C(=O)C12CCC(C)(C(=O)C1Br)C2(C)C (stereo not drawn) | 14.5%
O=C(CCN1CCN(c2ccccc2)CC1)Nc1ccccc1F | 14.5%
O=C(C1CC(=O)N(c2ccc(F)cc2)C1)N1CCN(c2ccc(F)cc2)CC1 (stereo not drawn) | -71.1%
COc1ccccc1N1CCN(C(=O)CSc2nc3ccccc3nc2N2CCCCC2)CC1 | 16.5%
COc1cc(CN2CCC(Cc3ccccc3)CC2)cc(OC)c1OC.O=C(O)C(=O)O | -12%
CCOC(=O)c1c(NC(=O)CCS(=O)(=O)c2ccccc2)sc2c1CCN(C)C2.Cl | -9.18%

Structure (SMILES) | hERG current change (%, negative = inhibition) at 1uM
CCOC(=O)C1(CCOc2ccccc2)CCN(Cc2ccc(C#CCCO)cc2)CC1 | 0.161%
CC1CCC/C(=C\Nc2ccc(C(=O)O)c(O)c2)C1=O (stereo not drawn) | 9.19%
CCn1cc(C(=O)NCCCN2CCCCCC2)c(=O)c2cc(S(=O)(=O)N3CCc4ccccc4C3)ccc21 | -24.5%
CCCCCn1c(=O)c(C(=O)c2ccccc2)nc2ccccc21 | -52.5%
COCCCN1C(=O)C(=O)/C(=C(/O)c2ccc(S(=O)(=O)N3CCOCC3)cc2)C1c1ccc(F)cc1 (stereo not drawn) | 6.04%
O=C(O)CCN1C(=O)c2ccccc2C1=O | 19.2%
N#C/C(=C\c1ccc(OCCN2CCOCC2)cc1)C(=O)Nc1ccccc1F | 12.6%
CC(=O)N1CCc2cc(Br)cc(S(=O)(=O)N3CCc4ccccc43)c21 | -1.76%
CCOC(=O)c1cnc2c(C)cccc2c1NCc1ccco1 | -45.3%
Cc1cc(Cl)ccc1OCC(O)CNCCc1ccc(S(N)(=O)=O)cc1 (stereo not drawn) | -58.2%
CCC(CC)C(=O)Nc1ccc(C)c(O)c1 | 5.34%
CCCCN(CC)CCCNC(=O)c1ccc(CS(=O)(=O)c2c(Cl)cccc2Cl)o1 | -8.53%
N#Cc1ccc(Cn2ccnc2C(=O)Nc2ccccc2)cc1 | -86.8%
CCOc1ccc2nc(N3CCC(C(=O)N4CCC5(CC4)OCCO5)CC3)sc2c1 | 6.77%
Cc1cc(N2CCN(C(=O)c3ccco3)CC2)c2ccccc2n1 | -68.6%
Cc1ccc(N2C(=O)CC(N3CCN(C4CCc5ccccc5C4)CC3)C2=O)cc1 (stereo not drawn) | -59%
Cc1ccc(-c2nc3ccccc3[nH]2)cc1NC(=S)NC(=O)c1ccccc1Br | 8.3%
Cc1c(CN(C)C(=O)c2nn(C)cc2[N+](=O)[O-])cnn1C | 10.8%
CC(C)CC1NC(=O)N(CC(=O)NC2CCCc3ccccc32)C1=O (stereo not drawn) | 9.38%
NC(=O)c1ccc(-c2nnn(CC(=O)N(C3CCCCC3)C3CCS(=O)(=O)C3)n2)cc1 (stereo not drawn) | 9.79%
CC(C)=CCCC(C)CN1CCC(n2nccc2NC(=O)c2cccnc2)CC1 (stereo not drawn) | -5.79%
